{"source": "PubChem BioAssay (EPA / NIEHS)", "note": "Values joined by “and” are separate entries in the source; they are usually repeats but may differ in a detail not shown here. Identical values can stand only once. Results filed as inconclusive are left out. More than one record can exist for a structure, and the calls need not agree. Active and inactive are the calls of the source. The calls were made as follows: active = hit-call score of the fitted dose curve at least 0.9, where 1 is the maximum; inconclusive = response in the unintended direction; inactive = score below 0.9.", "data": [{"target": "human CYP2J2, CYP2J2 (gene 1573) (UniProt P51589)", "sequence (P51589 whole entry, looked up)": "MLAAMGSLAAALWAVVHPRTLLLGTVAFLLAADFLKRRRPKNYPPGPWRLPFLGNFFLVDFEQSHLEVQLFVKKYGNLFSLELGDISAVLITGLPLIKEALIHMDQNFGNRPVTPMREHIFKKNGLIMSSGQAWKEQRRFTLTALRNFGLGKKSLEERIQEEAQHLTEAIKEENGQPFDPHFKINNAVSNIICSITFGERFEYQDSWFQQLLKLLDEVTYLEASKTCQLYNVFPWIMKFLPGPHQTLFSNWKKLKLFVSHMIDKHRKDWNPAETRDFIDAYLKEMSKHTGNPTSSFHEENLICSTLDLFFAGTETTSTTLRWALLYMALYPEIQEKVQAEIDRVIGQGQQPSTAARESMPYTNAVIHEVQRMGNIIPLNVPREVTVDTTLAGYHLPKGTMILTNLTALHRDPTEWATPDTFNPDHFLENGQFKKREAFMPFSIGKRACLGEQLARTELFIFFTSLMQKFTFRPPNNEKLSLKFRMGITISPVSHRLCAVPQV", "assay": "NVS_ADME_hCYP2J2: NovaScreen (NVS) CYP450-related Enzyme Activity (ADME) Assay for human CYP2J2 (AID 2283106)", "description": "NVS_ADME_hCYP2J2 is a biochemical, single-readout assay that uses extracted gene-proteins in a cell-free assay. Measurements were taken 1 hour after chemical dosing in a 96-well plate.NVS_ADME_hCYP2J2 is one of one assay component(s) measured or calculated from the NVS_ADME_hCYP2J2 assay. It is designed to make measurements of enzyme activity, a form of enzyme reporter, as detected with fluorescence intensity signals by Fluorescence technology.Data from the assay component NVS_ADME_hCYP2J2 was analyzed into 1 assay endpoint. This assay endpoint, NVS_ADME_hCYP2J2, was analyzed in the positive analysis fitting direction relative to Acetonitrile as the negative control and baseline of activity. Using a type of enzyme reporter, loss-of-signal activity can be used to understand changes in the enzymatic activity as they relate to the gene CYP2J2. Furthermore, this assay endpoint can be referred to as a primary readout, because this assay has produced multiple assay endpoints where this one serves a enzymatic activity function. To generalize the intended target to other relatable targets, this assay endpoint is annotated to the cyp intended target family, where the subfamily is xenobiotic metabolism.\nBinding assays used specific radioligands (tritiated, iodinated) with non-radioactive competitive displacement ligands in agonist or antagonist protocols (as indicated) and various reference compounds and inhibitors to titrate specific binding to receptors and transporters. Most enzyme assays (CYPs, kinases, phosphatases, proteases, HDACs) used recombinant protein and specific substrates (fluorescence mostly, some colorimetric and radioactive) and inhibitors, followed by a biochemical separation of substrate and product. All assays for the biochemical HTS were initially run in duplicate at a single concentration (10 uM for CYP450 assays and 25 uM for all others). Assay-chemical combinations meeting a pre-defined threshold (e.g., 30% inhibition and other criteria defined below) were then run in singleton concentration-response format with maximum concentration of 20 uM for CYPs and 50 uM for all others. Each assay was run with positive and negative controls, and concurrent controls on every plate. The follow-up (secondary) screen tested active chemical-pairs in concentration series, as well as a few additional assays not tested in the primary screen, some selected negative inactives, and several cases re-run in the concentration series for confirmatory purposes.", "values": [{"smiles": "CCSC(=O)N(CC(C)C)CC(C)C", "AC50": "1.4 µM (active)"}, {"smiles": "C=CCOC(Cn1ccnc1)c1ccc(Cl)cc1Cl", "note": "(centres undefined)", "AC50": "0.166 µM (active)"}, {"smiles": "CCN(CC)CCOc1ccc(C(=C(Cl)c2ccccc2)c2ccccc2)cc1", "AC50": "4.08 µM (active) and 7.21 µM (active)", "outcome": "inactive"}, {"smiles": "C#CCOC(=O)[C@@H](C)Oc1ccc(Oc2ncc(Cl)cc2F)cc1", "AC50": "0.189 µM (active)"}, {"smiles": "CC(C)(c1ccc(O)cc1)c1ccc(O)cc1", "AC50": "4.93 µM (active)"}, {"smiles": "Cc1nn(C)c(Oc2ccccc2)c1C=NOCc1ccc(C(=O)OC(C)(C)C)cc1", "AC50": "5.24 µM (active)"}, {"smiles": "C#C[C@]1(O)CC[C@H]2[C@@H]3CCc4cc(O)ccc4[C@H]3CC[C@@]21C", "AC50": "878 nM (active) and 2.68 µM (active) and 672 nM (active)"}, {"smiles": "CCOC(=O)NCCOc1ccc(Oc2ccccc2)cc1", "outcome": "inactive"}, {"smiles": "C[C@]12CC[C@@H]3c4ccc(O)cc4CC[C@H]3[C@@H]1CC[C@@H]2O", "outcome": "inactive"}, {"smiles": "O=c1c(-c2ccc(O)cc2)coc2cc(O)cc(O)c12", "AC50": "979 nM (active) and 1.06 µM (active) and 443 nM (active)"}, {"smiles": "Oc1ccc(C(c2ccc(O)cc2)C(Cl)(Cl)Cl)cc1", "AC50": "2.99 µM (active)"}, {"smiles": "CCCCOCCOCCOCc1cc2c(cc1CCC)OCO2", "AC50": "0.116 µM (active)"}, {"smiles": "N#CSCSc1nc2ccccc2s1", "AC50": "0.466 µM (active)"}]}]}
